Bioassay records deposited in PubChem BioAssay by National Center for Advancing Translational Sciences (NCATS).
An excerpt weighted towards active compounds, which were near 9.2% of everything screened.
ALDH1A1 block: qHTS Assay for Inhibitors of Aldehyde Dehydrogenase 1 (ALDH1A1); Aldehyde dehydrogenase 1A1 (Homo sapiens), P00352; Purified ALDH1A1, NADH fluorescence, propionaldehyde substrate; Potency, µM (highest dose often 75.3 µM), actives largely listed as inhibitors; 7.3% of 220,000 active
JMJD2E inh: qHTS Assay for Inhibitors of Human Jumonji Domain Containing 2E (JMJD2E) | Potency, µM (doses to about 57.1 µM), hits mostly inhibitors | 1.6% of 230,000 active | JMJD2E catalytic domain, FDH-coupled NADH fluorescence (FDH is formaldehyde dehydrogenase) | Lysine-specific demethylase 4E (Homo sapiens), B2RXH2; further: nearly all actives have a fitted effect of over 50% in size
Target sequence (B2RXH2 1-337 limits assumed): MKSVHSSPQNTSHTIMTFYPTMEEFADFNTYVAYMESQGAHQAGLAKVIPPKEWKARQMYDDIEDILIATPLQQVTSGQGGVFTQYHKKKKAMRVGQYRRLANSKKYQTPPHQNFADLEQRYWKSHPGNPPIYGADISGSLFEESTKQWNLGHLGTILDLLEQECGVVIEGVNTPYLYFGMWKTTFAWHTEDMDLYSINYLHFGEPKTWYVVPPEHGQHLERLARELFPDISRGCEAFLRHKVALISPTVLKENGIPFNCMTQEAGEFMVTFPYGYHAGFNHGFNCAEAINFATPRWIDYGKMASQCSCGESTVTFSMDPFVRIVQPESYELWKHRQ
HttQ103 aggreg: qHTS Multiplex Assay to Identify Dual Action Probes in a Cell Model of Huntington: Aggregate Formation (GFP); PC12 HttQ103-GFP aggregates, Acumen cytometry, 40 h; Potency, µM (highest dose often 46.1 µM), hits mostly inhibitors; 1.1% of 220,000 active; AID 1688, 2009; active means well fitted curve in the direction sought with a large enough effect; inconclusive means small, poorly fitted or top-dose-only effect, or another doubt; inactive means no such curve, though single readings can be large; an effect the other way counts as inactive or inconclusive; further: nearly all actives have a fitted effect of over 60% in size
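Steps: seed 1500 PC12 HTTQ103-GFP cells/well; add tebufenozide, 100 nM final; add compound titration; add ATPLite reagent; quantify GFP aggregates by laser scanning cytometry.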
HTT cytoprotect: qHTS Multiplex Assay to Identify Dual Action Probes in a Cell Model of Huntington: Cytoprotection (ATP). Potency, µM (top dose mostly 56.4 µM), most hits filed as activators. PC12 HTT-Q103 induced, cytoprotection, ATP luminescence, 40 h. 0.14% of 230,000 active; active means well fitted curve in the direction sought with a large enough effect; inconclusive means small, poorly fitted or top-dose-only effect, or another doubt; inactive means no such curve, though single readings can be large; an effect the other way counts as inactive or inconclusive; further: nearly all actives have a fitted effect of over 45% in size
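Readout: ATPlite luminescence (ATP level). Model: stable PC12, inducible Htt exon1 Q103-GFP. Inducer: tebufenozide, 100 nM final. Compounds: dose series. No G418 in medium.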
Lamin A splicing: qHTS Assay for Modulators of Lamin A Splicing; HeLa LMNA splicing GFP/RFP minigene ratio, 48 h; Potency, µM (top dose mostly 46.1 µM), usual class: inhibitors; 0.01% of 200,000 active; active means well fitted inhibition curve with a large enough effect in the signal ratio, with a control signal flat, not every such curve was filed as active; inconclusive means small, poorly fitted or top-dose-only effect, or effect the other way, or a change in a side signal; the % refers to the signal ratio
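S3 HeLa stable clones carrying a lamin A-EGFP splicing minigene plus DsRed2 were seeded at 600 cells/well in Opti-MEM with 2% FBS, pin-dosed and incubated 48 h at 37°C. Acumen cytometry (488 nm) gave the GFP/RFP total-intensity ratio.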
HPGD inh: qHTS Assay for Inhibitors of HPGD (15-Hydroxyprostaglandin Dehydrogenase) | purified HPGD, NADH fluorescence kinetic, PGE2 substrate | Potency, µM, hits mostly inhibitors | 4.3% of 150,000 active | AID 894, 2007
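20 nM HPGD preincubated 15 min at room temperature with compound in 50 mM Tris-HCl pH 8, 0.01% Tween 20. Started with 1 mM NAD+ and 30 uM prostaglandin E2; NADH fluorescence (360/450 nm) read 5 times over 30-s intervals, last minus first.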
A number is an active result; 0 = inactive; ? = inconclusive; - = not tested or not shown; [ ] = dose if it differs, or a comment. Unless noted, the call rests on the fitted dose curve; in most records, active means well fitted inhibition curve with a large enough effect (not every such curve was filed as active); inconclusive means small, poorly fitted or top-dose-only effect, or another doubt; inactive means no such curve, though single readings can be large or run the other way.

SMILES	ALDH1A1 block	JMJD2E inh	HttQ103 aggreg	HTT cytoprotect	Lamin A splicing	HPGD inh
Cc1cc(C)c2c(N)c(S(=O)(=O)Cc3ccccc3)sc2n1	0	?	0[9.22 µM]	0	0	22µM
COc1ccc(-c2csc(Nc3ccccc3)n2)cc1	?	0	0	0[10 µM]	0	-
Cn1nnc2ccccc2c1=O	0	0	0	0	0	-
c1ccc(Cn2nnc3c(N4CCc5ccccc54)ncnc32)cc1	?	0	0	0[10 µM]	0	?
Cc1cc(C)nc(SC2c3cccc4cccc(c34)C2NS(=O)(=O)c2ccccc2)n1 (stereo not drawn)	?	0	0	-	?	0
COc1ccc(COC(=O)c2ccc3c(=O)n4c(nc3c2)CCC4)cc1F	0	0	0[9.22 µM]	0[10 µM]	-	-
Cc1cc(C)c(C#N)c(SCC(=O)N(C)C2CCCCC2)n1	18µM	0	0	0	?	0
O=C(c1cccc(F)c1)N1CCC2(CCCN(Cc3cc(C(F)(F)F)cc(C(F)(F)F)c3)C2)CC1	0	-	-	0	-	0
COc1ccc(NC(=O)c2cc(-c3cc(C)ccc3O)n[nH]2)cc1Cl	0	0	0	0[0.074 µM]	0	3.16µM
COc1cccc2[nH]c(-c3ccccn3)nc12	?	-	-	0[10 µM]	-	?
Cc1noc(C)c1-c1ccc2ncnc(N3CCN(C)CC3)c2c1	?	-	-	0	7.08µM	-
COc1ccc(NC(=S)N(CCc2nc3cc(C)c(C)cc3[nH]2)Cc2cccnc2)cc1	13µM	0	0	?	0	0
COc1ccc(/C=C/C(=O)NC(=S)NNC(=O)c2cnccn2)cc1	-	7.94µM	0[9.22 µM]	0[10 µM]	-	-
O=[N+]([O-])c1cccc(Cl)c1Cl	0	-	-	0	-	0
Cc1ccc(S(=O)(=O)CC(=O)N2CCN(c3nc4c(F)cccc4s3)CC2)cc1	-	-	-	-	0	-
C=C(C(=O)C(C)(C)O)C(O)c1ccc([N+](=O)[O-])cc1 (stereo not drawn)	?	0	-	0	-	25.1µM
O=C(c1ccc(C(F)(F)F)cc1)N1CCC(=O)N([C@H](COCc2ccc(Cl)cc2)Cc2ccccc2)CC1	?	-	-	0	-	0
O=C1c2cccc3cccc(c23)C(=O)N1CC1CCCO1 (stereo not drawn)	?	?	0	0	0	-
Cc1ccc(NC(=O)c2noc(C(C)C)c2[N+](=O)[O-])cc1	10µM	0	0	0	0	-
O=C(CSc1nnc(NC2CCCCC2)s1)Nc1ccc(N2CCOCC2)cc1	?	0	0	0	0	0
O=C(c1ccccc1)[C@@H]1[C@@H](C(=O)c2ccc(F)cc2)[C@@]2(C(=O)Nc3ccccc32)[C@H]2c3ccccc3C=CN12	11µM	0	?	0[10 µM]	?	-
CN1CCN(CC(=O)Nc2cccc3ccccc23)CC1	0[13.5 µM]	-	-	0[10 µM]	-	0
Cc1onc(-c2ccccc2)c1CNS(=O)(=O)c1cccc(Br)c1	2.82µM	0	0[9.22 µM]	0[10 µM]	-	-
CCNC(=O)[C@@H]1O[C@@H](n2cnc3c(N)nc(NCCc4ccc(CCC(=O)O)cc4)nc32)[C@H](O)[C@@H]1O	-	-	-	0[1.9 µM]	-	-
COc1ccc(N2C(=O)CC(N3CCOCC3)C2=O)cc1 (stereo not drawn)	25.1µM	0	0	0	0	0
CCOc1ccccc1NC=C1C(=O)OC2(CCCCC2)OC1=O	0.71µM	0	0	0	0	0
C=CCOc1ccccc1/C=N/O	0	0	0	0[0.074 µM]	0	16µM
Cc1ccc2c(c1)nnn2C1CCN(S(=O)(=O)c2ccc(C(=O)N3C(C)CCCC3C)cc2)CC1 (stereo not drawn)	0	0	13µM	0	0	0
N/C(=N\c1nc(CSc2nnnn2-c2ccccc2)cc(=O)[nH]1)Nc1ccccc1	5.01µM	0	0[9.22 µM]	0[10 µM]	?	-
CN(C)CC(=O)c1c(N)n(Cc2ccccc2)c(=O)n(C)c1=O	0	0	0	0	0	-
